In all, about 39,000 compounds went through this assay and about 1,500 (3.8%) were called active. The sample holds actives, similar compounds and a random draw of the others, so the mix is not that of the screen.

This assay has as its system HSkMC (human skeletal muscle cells). Nature of the assay: cytotoxicity call (relative viability < 0.9). To be noted: 10 µM.
As for `C=C1CC2C(CCC3(C)C(=O)CCC23)C2(C)C=CC(=O)C=C12` (configuration not stated), the cytotoxicity call is “inactive”.

As for `CC(=O)[O][Hg][c]1ccccc1`, the cytotoxicity call is “active”.

Take `CC12CCC3C(CCC4CC(O)CCC43C)C1CCC2O` (configuration not stated): the cytotoxicity call was “inactive”.

With `C=CCC1(O)CCC2C3CCC4=CC(=O)CCC4=C3C=CC21C` (configuration not stated), the cytotoxicity call is “inactive”.

For the compound `CC1CC(C)C(=O)C(C(O)CC2CC(=O)NC(=O)C2)C1` (configuration not stated), the cytotoxicity call was “inactive”.

As for `Cl.Oc1noc2c1CCNC2`, the cytotoxicity call is “inactive”.

Turning to `CC1OC(OC2C=C3CCC4C(CCC5(C)C(c6ccc(=O)oc6)CCC45O)C3(C)CC2)C(O)C(O)C1O` (configuration not stated), the cytotoxicity call is “active”.

Take `C(=N/C12CN3CN(CN(C3)C1)C2)/c1cccnc1`: the cytotoxicity call is “inactive”.

Take `O=C1C=C2C(=CCOC2O)O1` (configuration not stated): the cytotoxicity call is “active”.

Regarding `O=c1[nH]c2ccccc2n1C1CCN(Cc2ccc(-c3nc4cc5[nH]cnc5cc4nc3-c3ccccc3)cc2)CC1`, the cytotoxicity call was “active”.

Regarding `[N-]=[N+]=NCc1ccccc1C[C@@]1(C(=O)NCCN2CCOCC2)N=C(c2ccc(OCCCO)cc2)O[C@@H]1c1ccccc1N=[N+]=[N-]`, the cytotoxicity call is “inactive”.

In the case of `O=S(=O)(O)O.Oc1cccc2cccnc12`, the cytotoxicity call was “inactive”.

`CCC(N)C(O)c1ccc(O)c(O)c1.Cl` (configuration not stated): the cytotoxicity call is “inactive”.

For the compound `C[C@@H]1C(=O)O[C@H]2[C@H](O)[C@@]34[C@@H]5OC(=O)[C@@]3(O[C@@H]3OC(=O)[C@H](O)[C@@]34[C@H](C(C)(C)C)[C@H]5O)[C@@]12O`, the cytotoxicity call is “inactive”.

Regarding `CO[C@@H]1C=C[C@@H]2[C@H]1N2CCCO` (some centres not stated), the cytotoxicity call is “inactive”.

As to `CCC[C@@H](CN)c1ccc(F)cc1`, the cytotoxicity call is “inactive”.

Regarding `NCCN1CCN(c2ccc(F)cc2)CC1`, the cytotoxicity call was “inactive”.

With `[N-]=[N+]=NCC(=O)N1CCOCC1`, the cytotoxicity call was “inactive”.

On to `CC(=O)N[C@@H]1[C@H](O[C@@H]2O[C@H](C[C@@H](O)[C@H]3O[C@@H](n4ccc(=O)[nH]c4=O)[C@H](O)[C@@H]3O)[C@H](O)[C@H](O)[C@H]2NC(=O)/C=C/CCCCCCCCC(C)C)O[C@@H](CO)[C@H](O)[C@H]1O`, for which the cytotoxicity call was “inactive”.

For the compound `O=C1C[C@@H](c2ccncc2)C2(CCNCC2)N1`, the cytotoxicity call is “inactive”.

`NCCc1nccs1`: the cytotoxicity call is “inactive”.

On to `CN[C@@H](C)Cc1cnccn1`, for which the cytotoxicity call was “inactive”.

Consider `COCCCNC(=O)[C@@]1(Cc2ccccc2CN=[N+]=[N-])N=C(c2ccc(OCCCO)cc2)O[C@H]1c1ccccc1CN=[N+]=[N-]`, for which the cytotoxicity call was “inactive”.

On to `CC(C)=CCCC1(C)C=Cc2c(O)c3c(c(CC=C(C)C)c2O1)OC12C(=CC4CC1C(C)(C)OC2(CC=C(C)C(=O)O)C4O)C3=O` (configuration not stated), for which the cytotoxicity call was “active”.

As for `CC12C(=O)OC(=O)C1(C)C1CCC2O1` (configuration not stated), the cytotoxicity call is “inactive”.

For the compound `CCC1CN2CCc3cc(OC)c(OC)cc3C2CC1CC1NCCc2cc(OC)c(OC)cc21.Cl.Cl` (configuration not stated), the cytotoxicity call is “inactive”.

With `CC(C)[C@@H]1NC[C@@H]2CCCN2C1=O`, the cytotoxicity call was “inactive”.

On to `NC(=O)c1cn([C@H]2O[C@@H](CO)[C@H](O)[C@@H]2O)c2ncnc(N)c12`, for which the cytotoxicity call is “active”.

Consider `C=C(C)C1Cc2c(ccc3c2OC2COc4cc(OC)c(OC)cc4C2C3=O)O1` (configuration not stated), for which the cytotoxicity call is “inactive”.

Regarding `CCn1cnc2c(Nc3cccc(Cl)c3)nc(N[C@@H]3CCCC[C@@H]3N)nc21`, the cytotoxicity call was “active”.

As to `COc1cc(C2c3cc4c(cc3C(O)C3COC(=O)C23)OCO4)cc(OC)c1OC` (configuration not stated), the cytotoxicity call is “inactive”.

On to `O=[As]O[As]=O` (configuration not stated), for which the cytotoxicity call is “inactive”.

Turning to `CC1=C2C(=COC(C)C2C)C(O)=C(C(=O)O)C1=O` (configuration not stated), the cytotoxicity call was “inactive”.

For the compound `O=C(O)C=CCO`, the cytotoxicity call is “inactive”.

Regarding `CN(C)C(=O)CCC(=O)N1C[C@H]2C[C@@H]1CN2`, the cytotoxicity call was “inactive”.

On to `CCOC(OCC)P(=O)(O)CCCN`, for which the cytotoxicity call is “inactive”.

With `CC[C@@H]1/C=C/C=C/C[C@H](C)[C@@H](O)[C@](C)(O)C(=O)[C@H](C)[C@@H](O)[C@H](C)C(=O)[C@H](C)[C@@H](O)[C@H](C)/C=C/C(=O)O[C@H]2[C@@H](C)[C@@H](CC1)O[C@@]1(CC[C@@H](C)[C@@H](C[C@H](C)O)O1)[C@@H]2C`, the cytotoxicity call was “inactive”.

Consider `CN1C(=O)[C@]23CC4=CC=C[C@H](O)[C@H]4N2C(=O)[C@@]1(CO)SS3`, for which the cytotoxicity call is “active”.

For the compound `COCC12CN(C=O)C3C4C(OC)C1C3(C(OC)CC2O)C1CC2(O)C(OC)C(O)C4(OC(C)=O)C1C2OC(=O)c1ccccc1` (configuration not stated), the cytotoxicity call is “inactive”.

For the compound `Cc1scc(CCN)c1C`, the cytotoxicity call was “inactive”.

As to `CC(C)=CCC[C@]1(C)C=Cc2c(O)c3c(c(CC=C(C)C)c2O1)O[C@]12[C@H](C[C@@H]4C[C@H]1C(C)(C)O[C@]2(C/C=C(/C)C(=O)O)[C@@H]4O)C3=O`, the cytotoxicity call was “inactive”.

Regarding `O=C(O)CNCP(=O)(O)O`, the cytotoxicity call is “inactive”.

On to `CCC1(c2ccccc2)C(=O)NC(=O)NC1=O`, for which the cytotoxicity call is “inactive”.

Turning to `Oc1cc(Cl)ccc1Oc1ccc(Cl)cc1Cl` [listing 2 of 2 here], the cytotoxicity call was “inactive”.

With `Cc1nn[nH]n1`, the cytotoxicity call is “inactive”.

For `CC(C)C[C@@H]1C(=O)N2CCC[C@@H]2[C@]2(O)O[C@@](NC(=O)[C@@H]3C=C4c5cccc6[nH]cc(c56)C[C@@H]4N(C)C3)(C(C)C)C(=O)N12`, the cytotoxicity call is “inactive”.

Regarding `CO[C@H]1[C@H]2CC[C@@H]1NC2`, the cytotoxicity call is “inactive”.

On to `O/N=C1\CN2CCC1CC2`, for which the cytotoxicity call is “inactive”.

In the case of `CCOc1ccc(CN)cn1`, the cytotoxicity call is “inactive”.

As for `NC1N[C@H]2CCCC[C@@H]2N1`, the cytotoxicity call is “inactive”.

With `C[C@]12CC[C@]3(C)OC[C@](CO)(CO1)N23`, the cytotoxicity call is “inactive”.

For `c1cn(C[C@H]2CC[C@H]3NCCO[C@@H]23)cn1`, the cytotoxicity call was “inactive”.

With `CCN1C(=O)/C(=C/c2ccc[nH]2)C(=O)NC1=S`, the cytotoxicity call is “inactive”.

Take `NCCO.NCCO.O[AsH]O[AsH]O` (configuration not stated): the cytotoxicity call is “inactive”.

In the case of `COc1ccc(OC(=O)N(C)C[C@@H]2OCc3ccccc3-c3c(n(C)c4ccccc34)C(=O)N([C@H](C)CO)C[C@@H]2C)cc1`, the cytotoxicity call was “inactive”.

As for `Cc1cc(O[C@@H]2O[C@H](CO)[C@@H](O)[C@H](O)[C@H]2O)c2c3c(c(=O)oc2c1)CCC3`, the cytotoxicity call was “inactive”.

As for `OCC(Br)(Br)Br`, the cytotoxicity call is “inactive”.

In the case of `CCOC(=O)c1c(CN2CCN(c3ccccc3)CC2)n(Cc2ccccc2)c2cc(Br)c(O)cc12`, the cytotoxicity call was “active”.

For the compound `COc1cccc(N=[N+]=[N-])c1`, the cytotoxicity call is “inactive”.

On to `O=c1cccc2n1CC1CNCC2C1` (configuration not stated), for which the cytotoxicity call is “inactive”.

Regarding `C[C@@H]1CN([C@@H](C)CO)C(=O)CCCn2cc(nn2)CO[C@@H]1CN(C)C(=O)Oc1ccc2ccccc2c1`, the cytotoxicity call is “inactive”.

Turning to `N[C@]1(C(=O)O)CC[C@@H](C(=O)O)C1`, the cytotoxicity call was “inactive”.

With `C[N+](C)(C)CCCCCCCCCC[N+](C)(C)C.[Br-].[Br-]`, the cytotoxicity call is “inactive”.

With `CC[C@H]1/C=C/C=C/C[C@@H](C)[C@H](O)[C@@](C)(O)C(=O)[C@@H](C)[C@H](O)[C@@H](C)C(=O)[C@@H](C)[C@H](O)[C@@H](C)/C=C/C(=O)O[C@@H]2[C@H](C)[C@H](CC1)O[C@]1(CC[C@H](C)[C@H](C[C@@H](C)O)O1)[C@H]2C`, the cytotoxicity call was “active”.

Regarding `C1COC2(CCNCC2)OC1`, the cytotoxicity call was “inactive”.

Consider `C[C@H](N)[C@H](O)c1ccc(O)c(O)c1`, for which the cytotoxicity call is “inactive”.

In the case of `S=C=Nc1cccc(C2(N3CCCCC3)CCCCC2)c1`, the cytotoxicity call was “inactive”.

Regarding `CCCCOC(=O)C1=CC(=O)CC(C)(C)O1`, the cytotoxicity call was “inactive”.

Turning to `C[C@@H]1O[C@@H](O[C@@H]2C[C@@H](O)[C@]3(CO)[C@H]4[C@H](O)C[C@]5(C)[C@@H](C6=CC(=O)OC6)CC[C@]5(O)[C@@H]4CC[C@]3(O)C2)[C@H](O)[C@H](O)[C@H]1O`, the cytotoxicity call was “active”.

In the case of `CC(C)(CN)CNc1ccc([N+](=O)[O-])c2cccnc12`, the cytotoxicity call is “inactive”.

For `Oc1cc(Cl)ccc1Oc1ccc(Cl)cc1Cl` [listing 1 of 2 here], the cytotoxicity call was “active”.

Take `COc1cc2c3cc1Oc1c(OC)c(OC)cc4c1C(Cc1cccc(c1)Oc1ccc(c(O)c1)CC3N(C)CC2)N(C)CC4.Cl.Cl` (configuration not stated): the cytotoxicity call is “inactive”.

Turning to `COC(=O)[C@]1(Cc2ccccc2N=[N+]=[N-])N=C(c2ccc(OCCCO)cc2)O[C@@H]1c1ccccc1N=[N+]=[N-]`, the cytotoxicity call was “active”.

Turning to `O=C(CCCN1CCC2(CC1)C(=O)N(Cc1cccc(F)c1)CN2c1ccccc1)c1ccc(F)cc1`, the cytotoxicity call was “inactive”.

Regarding `COC(=O)[C@@H]1[C@@H](CO)[C@@H]2Cn3c(ccc(C4=CCCC4)c3=O)[C@H]1N2S(=O)(=O)c1cn(C)cn1`, the cytotoxicity call is “inactive”.

With `CCCCSP(=O)(SCCCC)SCCCC`, the cytotoxicity call was “inactive”.

For the compound `COC(=O)[C@@]1(Cc2ccccc2CN=[N+]=[N-])N=C(c2ccc(OCCCO)cc2)O[C@H]1c1ccccc1N=[N+]=[N-]`, the cytotoxicity call is “inactive”.
